This note sets out measurements from PubChem BioAssay (Tox21).

The structures appear in SMILES notation. Inconclusive results are not listed. Unmarked numbers belong to inactive results. Activity calls are given as the source filed them. Calls come from the whole dose curve; as a rule, active = well fitted cell-killing curve with a large enough effect in the repeat runs; inconclusive = weak or mixed curves, or effect the other way; inactive = no such curve, though single readings can be large or run the other way.
% is set by controls: 0 for no effect and ±100 for the full control effect; potency is the fitted concentration of half-maximal effect.

The nature of this assay: qHTS assay to identify small molecule antagonists of the progesterone receptor (PR) signaling pathway - cell viability counter screen (AID 1346798). Note: nearly all actives have a fitted effect of over 50% in size. The conditions noted are these: PR-UAS-bla HEK293T viability, CellTiter-Glo luminescence, 16 h; series mostly up to 92.4 µM; activity change, negative = cytotoxicity: at the top concentration. From the text: National Center for Advancing Translational Sciences [NCATS]
NIH Chemical Genomics Center [NCGC]
U.S. Environmental Protection Agency [EPA]
National Institutes of Environmental Health Sciences [NIEHS]
National Toxicology Program [NTP]
U.S. Food and Drug Administration [FDA]
Progesterone receptor (PR), a nuclear hormone receptor, plays an important role in development, metabolic homeostasis and reproduction. It is activated by the steroid hormone progesterone. Endocrine disrupting chemicals (EDCs) and their interactions with steroid hormone receptors like PR causes disruption of normal endocrine function. To identify the compounds that inhibit PR signaling, a PR-UAS-bla GripTite cell line i.e. PR-UAS-bla HEK293T (Invitrogen, Carlsbad, CA, USA) containing a beta-lactamase reporter gene under the control of an UAS response element was used to screen Tox21 10K compound library. The cytotoxicity of the Tox21 compound library against the PR-bla cell line was tested in parallel by measuring the cell viability using CellTiter-Glo assay in the same wells.
Tox21 Assay Protocol Summary:
PR-UAS-bla HEK293T cells were dispensed at 3,000 cells/4 uL of assay medium containing 2% charcoal stripped FBS per well into black wall/clear-bottom 1536-well plates using a Multidrop Combi (ThermoFisher Scientific, Waltham, MA) dispenser. After the assay plates were incubated at a 37C and 5% CO2 for 4 hr, 23 nL of compounds dissolved in DMSO, positive controls or DMSO only was transferred to the assay plate by a Pintool station (Kalypsys, San Diego, CA), followed by addition of 1 uL of R5020 in assay medium using a Flying Reagent Dispenser (FRD, Aurora Discovery, San Diego, CA). The plates were incubated at 37C and 5% CO2 for 16 hr. Then 1 uL of LiveBLAzer B/G FRET substrate was added using a Flying Reagent Dispenser, the plates were incubated at room temperature for 2 hours, and fluorescence intensity was measured by an Envision plate reader (PerkinElmer, Shelton, CT). For cell viability readout that measures cytotoxicity, 4 uL/well of CellTiter-Glo reagent was added into the assay plates using a FRD. After 30 min incubation at room temperature, the luminescence intensity in the plates was measured using a ViewLux (PerkinElmer) plate reader.
In general terms: Quantitative high-throughput screening tests each substance at several concentrations.
For `ClP(Cl)(Cl)(Cl)Cl`, the “activity change, negative = cytotoxicity” value is 1.93%. As to `CCCCNP(N)(N)=S`, the “activity change, negative = cytotoxicity” value is -3.55%. As to `CC(C)(Cl)[N+](=O)[O-]`, the “activity change, negative = cytotoxicity” value was 14.5%. Still for that read-out and setting: the same measure for `C=CC(=O)OCC(C)O` (stereo not given): 1.73%; for `CCOP(=O)(OCC)O/C(=C/Cl)c1ccc(Cl)cc1Cl`: 26.3%. Consider `ClCc1ccccc1`, for which the “activity change, negative = cytotoxicity” value was 3.95%. On the same count and under the same terms, the same measure for `NCC(CC(=O)O)c1ccc(Cl)cc1` (stereo not given): -8.73% [at 0.348 µM].

As for `C#CCOC(C(=O)OCCN(C)C)(c1ccccc1)c1ccccc1`, the “activity change, negative = cytotoxicity” value was -18.2% [at 42.5 µM].

Take `NCCCNCCCN`: the “activity change, negative = cytotoxicity” value was -18%. Turning to `C=CC(=O)OC`, the “activity change, negative = cytotoxicity” value is -14.4%.

Turning to `CCCCC(CC)COP(=O)(Oc1ccccc1)Oc1ccccc1` (stereo not given), the “activity change, negative = cytotoxicity” value is -14.5%. As to `IC(I)=C(I)I`, the Potency is 27.3 µM (active).

On to `C=CC(=O)NCNC(=O)C=C`, for which the “activity change, negative = cytotoxicity” value was 8.29%. Still for that read-out and setting: the same measure for `Nc1ccc([N+](=O)[O-])cc1[N+](=O)[O-]`: 4.07%.

As to `O=C1C(Cl)C(CCl)CN1c1cccc(C(F)(F)F)c1` (stereo not given), the Potency was 0.864 µM (active).

For `CC(C)N(CCC(C(N)=O)(c1ccccc1)c1ccccn1)C(C)C` (stereo not given), the “activity change, negative = cytotoxicity” value is -0.448% [at 42.5 µM]. `CCOP(=O)(OCC)SCCSCC`: the Potency entry is “inactive”. Consider `COc1nn(C(=O)NS(=O)(=O)c2ccccc2OC(F)(F)F)c(=O)n1C`, for which the “activity change, negative = cytotoxicity” value is 7.55%. Still for that read-out and setting: the same measure for `C=CC[C@]1(O)CC[C@H]2[C@@H]3CCC4=CC(=O)CCC4=C3C=C[C@@]21C`: 19.2% [at 42.5 µM]; for `Sc1ccccc1Cl`: 1.29% [at 42.5 µM]. The same measure, in the same setting: the same measure for `CCOP(=S)(Oc1ccc([N+](=O)[O-])cc1)c1ccccc1` (stereo not given): 7.62%. Same read-out and setting: the figure for `CC(C)O.CC(C)O.OCCN(CCO)CCO.OCCN(CCO)CCO.[Ti]` is -4.84%; for `C=CC(C)=O` it is 21.4%. Regarding `NC(=O)CI`, the “activity change, negative = cytotoxicity” value is -12.4%.

Turning to `CCOC(=O)CBr`, the “activity change, negative = cytotoxicity” value is 14.3%. Still for that read-out and setting: the same measure for `ClC=C(Cl)Cl`: 0.0221%; for `O=C(NC(=O)c1c(F)cccc1F)Nc1cc(Cl)c(Oc2ncc(C(F)(F)F)cc2Cl)c(Cl)c1`: 9.51%. Same read-out and setting: the same measure for `N#CCc1ccccc1`: 6.59%; for `c1ccc(CN2CCNCC2)cc1`: -15.8% [at 238 µM]; for `NNC(=O)c1cccnc1`: -10.2%. In the case of `CS/C(C)=N/OC(=O)N(C)SN(C)C(=O)O/N=C(\C)SC`, the “activity change, negative = cytotoxicity” value is 15.2%. Same read-out and setting: the same measure for `O=C(CBr)Nc1ccc(Cl)cc1C(=O)c1ccccc1F`: 11.1% [at 42.5 µM]; for `Clc1cc(Cl)c(Cl)c(Cl)c1`: 1.04%; for `Nc1nc(N)nc(N)n1`: 10%. Regarding `CCC(Br)(CC)C(=O)NC(N)=O`, the “activity change, negative = cytotoxicity” value is 0%. Still for that read-out and setting: the figure for `CO/N=C(/C(=O)OC)c1ccccc1COc1ccccc1C` is 12.4%. As for `ClCC(Br)CBr` (stereo not given), the “activity change, negative = cytotoxicity” value was 13.8%. On to `[CH3][Sn]([CH3])([Cl])[Cl]`, for which the Potency entry is “inactive”. On to `COc1cc(Cl)c(OC)cc1Cl`, for which the “activity change, negative = cytotoxicity” value is 0.174%. Same read-out and setting: the figure for `CCOP(=S)(OCC)Oc1cc(Cl)c(Br)cc1Cl` is 2.24%.
